Source: PubChem BioAssay (NCATS)
Results filed as inconclusive are left out. Calls of active or inactive are those of the source. Unless noted, calls follow the shape of the dose curve; as a rule, active = well fitted curve in the direction sought with a large enough effect; inconclusive = small, poorly fitted or top-dose-only effect, or another doubt; inactive = no such curve, though single readings can be large; an effect the other way counts as inactive or inconclusive.

Key:
[1] = biological target: Lysosomal acid glucosylceramidase (Homo sapiens) (UniProt P04062); assay: Glucocerebrosidase-p2 (AID 348; in the data active = potency below about 10 µM; also: potency is read from the fitted curve at half-maximal effect); conditions: purified GBA, blue fluorogenic substrate, 40 min
In short: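 Normal human glucocerebrosidase (0.2 nM) with blue fluorogenic substrate (80 uM final) in citrate/phosphate pH 5.9 with 10mM sodium taurocholate, 0.01% tween-20; 40 min RT, NaOH/glycine stop; fluorescence Ex 365/Em 440; AC50 from a titration from 0.6 nM upwards.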

[2] = AP1 Signaling Pathway (AID 357; active = well fitted curve in either direction with a large enough effect, not every such curve was filed as active;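 also: ME-180 reporter cells stimulated with EGF at its EC50 level; % is scaled to controls: 0 for no effect and ±100 for the full control effect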); conditions: ME-180 AP-1-bla reporter, EGF-induced, beta-lactamase ratio, 5 h; at 7.69 µM (top of the series) unless noted
In short: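 First, ME-180 AP-1-bla cells were cultured overnight at 37 °C in low-serum Opti-MEM. Next, titrated compounds with EC50 EGF were incubated 5 hours. Finally, CCF4 was added for 2.5 hours and the 460/530 nm ratio recorded.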

[3] = biological target: Cytochrome P450 1A2 (Homo sapiens) (UniProt P05177); assay: p450-cyp1a2 (AID 410; calls by dose curve; also: potency is read from the fitted curve at half-maximal effect)
In short: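 Luminescent demethylation readout: Luciferin-ME (100uM, equal to Km) turned over by 20nM CYP1A2 for 60 min at room temperature after NADPH regeneration addition, following 10 min compound preincubation. Normalization used 57 uM furafylline as full inhibition.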

[4] = NFAT Signaling Pathway (AID 444; active = well fitted curve in either direction with a large enough effect, not every such curve was filed as active;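 also: carbachol stimulus at about its EC50 of 1 µM final; % is scaled to controls: 0 for no effect and ±100 for the full control effect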); conditions: Jurkat NFAT-bla M1, carbachol, beta-lactamase ratio, 5 h; at 7.69 µM (top of the series) unless noted
In short: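 Jurkat cells with NFAT-driven β-lactamase reporter and co-expressed M1 receptor, stimulated with carbachol (final 1 uM, ~EC50), compound titration, 5 h at 37 °C. CCF4 loaded 1 h at RT; 460/530 nm ratio gave %activity and AC50.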

[5] = Stat Signaling Pathway (AID 446; active = well fitted curve in either direction with a large enough effect, not every such curve was filed as active;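 also: ME-180 cervical cancer cells given 40 pM IL-6 alongside compound; SIE-controlled beta-lactamase reporter measured as 460/530 nm FRET emission ratio; % is scaled to controls: 0 for no effect and ±100 for the full control effect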); conditions: ME-180 SIE beta-lactamase reporter, IL-6 stimulated, 5 h; at 7.69 µM (top of the series) unless noted
In short: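 FRET read-out (405 nm excitation, 460/530 nm emission) of a beta-lactamase reporter under a STAT-inducible element in ME-180 cervical carcinoma cells. Cells with compound receive 40 pM IL-6 for 5 h. Values are normalised to AC90 stimulation and AC90 JAK-inhibitor controls.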

[6] = biological target: Glucocorticoid receptor (Homo sapiens) (UniProt P04150); assay: GR-GFP Redistribution (AID 450;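 active = compounds whose dose series gives a full or clear partial fitted curve of increased nuclear translocation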; also: potency is read from the fitted curve at half-maximal effect); conditions: U2OS GR-GFP nuclear translocation, laser cytometry, 2 h
[7] = biological target: Glucocorticoid receptor (Homo sapiens) (UniProt P04150); assay: GR-EFC Redistribution (AID 451; calls by dose curve; also: potency is read from the fitted curve at half-maximal effect); conditions: CHO-K1 GR-EFC translocation, beta-gal luminescence, 2 h
In short: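 CHO-K1 cells expressing nuclear EA and GR-ED fragments of b-gal; compounds titrated up to 46 uM final, 2 h at 37 C. GR nuclear translocation read as complemented b-gal luminescence after 1 h RT detection.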

[8] = biological target: Mitogen-activated protein kinase 10 (Mus musculus) (UniProt Q61831); assay: JNK3 AlphaScreen Assay (AID 530; active = well fitted curve in either direction with a large enough effect, not every such curve was filed as active;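 also: kinase came from lysate of stimulated human HepG2 cells; signal reports phosphorylation of biotinylated GST-cJun 1-79 at Ser73 with 10 µM ATP; % is scaled to controls: 0 for no effect and ±100 for the full control effect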)
In short: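 Activity was read by AlphaScreen after JNK3-containing HepG2 lysate (cytokine pre-activated) phosphorylated biotinylated GST-cJun with 10 uM ATP at room temperature. Phospho-Ser73 cJun antibody with Protein-A acceptor beads provided detection.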

[9] = biological target: 3',5'-cyclic-AMP phosphodiesterase 4B (Homo sapiens) (UniProt Q07343); assay: qHTS Assay for Inhibitors of PDE-IV (AID 607; active = well fitted activation curve with a large enough effect in the main read-out, with a control signal flat, not every such curve was filed as active; also: % of control where 0% means no effect)
In short: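 Cell-based read-out of cAMP via a modified cyclic nucleotide-gated channel and membrane potential dye (535/590 nm) in HEK293 cells expressing PDE4 endogenously. Compounds tested up to 22.9 uM final; 100 uM RO 20-1724 reference.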

[10] = biological target: Cytochrome P450 2C9 (Homo sapiens) (UniProt P11712); assay: qHTS Assay for Inhibitors and Substrates of Cytochrome P450 2C9 (AID 883); also: % is scaled to controls: 0 for no effect and ±100 for the full control effect; nearly all actives have a fitted effect of over 60% in size
In short: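 Signal: luciferase luminescence reporting luciferin produced by CYP2C9. Conditions: 10nM enzyme, Luciferin-H 100uM at KM, 25mM KPO4, 37C, 60 min NADPH-driven reaction. Reference: 57uM sulphaphenazole as 100% inhibition.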

[11] = biological target: Cytochrome P450 3A4 (Homo sapiens) (UniProt P08684); assay: qHTS Assay for Activators of Cytochrome P450 3A4 (AID 885); also: nearly all actives have a fitted effect of over 65% in size
In short: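 Luminescent readout of luciferin formed from 25 uM Luciferin-PPXE (KM level) by 20 nM CYP3A4 in 200 mM KPO4, with 60 min NADPH-driven reaction at room temperature after 10 min compound exposure. Ketoconazole (57 uM) defined 100% inhibition.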

[12] = biological target: Cytochrome P450 2C19 (Homo sapiens) (UniProt P33261); assay: qHTS Assay for Inhibitors and Substrates of Cytochrome P450 2C19 (AID 899); also: nearly all actives have a fitted effect of over 60% in size; also: potency is read from the fitted curve at half-maximal effect
In short: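 Signal comes from luciferase acting on luciferin released by CYP2C19-mediated hydroxylation of Luciferin-H EGE, 10uM (KM). Assay mix: 5nM enzyme, 50mM KPO4; 60 min at 37C with NADPH regeneration. Data normalized against 57uM ketoconazole.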

[13] = Confirmation and Secondary Assay for Modulators of Hemoglobin Beta Chain Splicing at IVS2 654 locus (AID 910);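 also: HeLa cells stably carrying EGFP split by mutant beta-globin IVS2-654 intron; % of control where 0% means no effect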
In short: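 HeLa cells stably expressing EGFP interrupted by β-globin IVS2-654 intron, seeded overnight in Opti-MEM/2% FCS, then treated 2 days at 37 °C. Restored splicing read as total peak GFP intensity per well by laser scanning cytometry (488 nm excitation, 500–520 nm emission); 500 nM antisense PNA as control.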

[14] = qHTS Assay for Identification of Small Molecule Agonists for Hypoxia Response Element Signaling Pathway (AID 914; active = well fitted activation curve with a large enough effect in the signal ratio, with a control signal flat, not every such curve was filed as active; the % refers to the signal ratio; also: % of control where 0% means no effect); conditions: ME-180 (cervical carcinoma) HRE-bla reporter, beta-lactamase ratio, CoCl2, 17 h; activation: stronger effect = higher value
In short: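 A beta-lactamase reporter under hypoxia response element control in ME-180 cells served as the system. Compound titrations plus EC50 CoCl2 ran 17 h at 37 degrees Celsius; AC50 values were fitted from %Activity.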

[15] = Confirmation and Secondary Assay for Modulators of Hemoglobin Beta Chain Splicing at IVS2 705 locus (AID 930);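 also: HeLa cells stably expressing the EGFP-705 splicing reporter; GFP fluorescence per well restored by corrected splicing of the IVS2-705 intron in EGFP; % of control where 0% means no effect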
In short: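 Fluorescence gain (488 nm laser, 500-520 nm PMT) reflects restored correct splicing of a mutant IVS2-705 intron inside EGFP in stably transfected HeLa cells after 2-day compound treatment.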

[16] = qHTS Assay for Lipid Storage Modulators (AID 1519; calls by dose curve); conditions: Drosophila S3 cells, BODIPY lipid droplet/cell ratio, laser cytometry, cells loaded with oleic acid; for activity change, negative = inhibition: at 57.5 µM (top of the series)
In short: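 Cells seeded at 5,000 per well were treated with compounds over a concentration series and loaded with oleic acid (400 uM, as added). Lipid droplet fluorescence (488 nm excitation, 500-530 nm channel) was read by laser-scanning cytometry and normalized to 20 uM Triacsin C.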

[17] = biological target: Ubiquitin carboxyl-terminal hydrolase 1 (Homo sapiens) (UniProt O94782); assay: Inhibitors of USP1/UAF1: Pilot qHTS (AID 504865);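 also: rhodamine fluorescence freed from ubiquitin-rhodamine substrate followed over time; top concentration of the series differs between compounds; % is scaled to controls: 0 for no effect and ±100 for the full control effect; nearly all actives have a fitted effect of over 35% in size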
In short: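 Deubiquitinase activity followed as kinetic rhodamine fluorescence release from 150 nM Ub-Rho. 1 nM USP1/UAF1 with compound, after 15 min room-temperature preincubation, in HEPES pH 7.8 buffer containing TCEP, EDTA, BSA and Tween-20.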

[18] = Primary qHTS for small molecule stabilizers of the endoplasmic reticulum resident proteome: Secreted ER Calcium Modulated Protein (SERCaMP) assay (AID 1508630); also: % is scaled to controls: 0 for no effect and ±100 for the full control effect
In short: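 The SH-SY5Y reporter protocol was run at 3 concentrations up to 38.3 uM (primary) or 11 concentrations (follow-up): 16 h compound, 100 nM thapsigargin for 4 h, then extracellular luciferase luminescence.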

[19] = biological target: Cytochrome P450 3A4 (Homo sapiens) (UniProt P08684); assay: qHTS Assay for Inhibitors and Substrates of Cytochrome P450 3A4 (AID 884); also: potency is read from the fitted curve at half-maximal effect; nearly all actives have a fitted effect of over 50% in size
In short: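 Luminescent readout of luciferin produced by CYP3A4 (20 nM) dealkylation of Luciferin-PPXE, 25 uM (its KM). NADPH-driven reaction ran 60 min at RT after 10 min compound preincubation; data scaled to 57 uM ketoconazole as 100% inhibition.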

[20] = measured here: cell count channel max response
[21] = measured here: lipid channel max response

Sequence of Cytochrome P450 2C19 (Homo sapiens) (P33261 whole entry, looked up): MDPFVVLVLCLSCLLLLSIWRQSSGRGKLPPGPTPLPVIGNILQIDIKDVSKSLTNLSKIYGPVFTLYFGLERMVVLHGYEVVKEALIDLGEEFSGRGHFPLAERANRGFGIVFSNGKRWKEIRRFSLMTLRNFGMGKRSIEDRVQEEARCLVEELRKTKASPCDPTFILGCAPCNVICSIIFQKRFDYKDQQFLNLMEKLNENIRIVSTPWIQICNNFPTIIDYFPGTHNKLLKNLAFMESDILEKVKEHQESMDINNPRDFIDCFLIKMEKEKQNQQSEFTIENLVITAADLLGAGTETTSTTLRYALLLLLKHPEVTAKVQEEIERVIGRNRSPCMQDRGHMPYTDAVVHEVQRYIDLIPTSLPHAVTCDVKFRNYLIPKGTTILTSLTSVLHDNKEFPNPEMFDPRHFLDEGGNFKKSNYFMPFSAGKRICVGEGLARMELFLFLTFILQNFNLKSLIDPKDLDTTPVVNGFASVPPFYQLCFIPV
Sequence of Lysosomal acid glucosylceramidase (Homo sapiens) (P04062 whole entry, looked up): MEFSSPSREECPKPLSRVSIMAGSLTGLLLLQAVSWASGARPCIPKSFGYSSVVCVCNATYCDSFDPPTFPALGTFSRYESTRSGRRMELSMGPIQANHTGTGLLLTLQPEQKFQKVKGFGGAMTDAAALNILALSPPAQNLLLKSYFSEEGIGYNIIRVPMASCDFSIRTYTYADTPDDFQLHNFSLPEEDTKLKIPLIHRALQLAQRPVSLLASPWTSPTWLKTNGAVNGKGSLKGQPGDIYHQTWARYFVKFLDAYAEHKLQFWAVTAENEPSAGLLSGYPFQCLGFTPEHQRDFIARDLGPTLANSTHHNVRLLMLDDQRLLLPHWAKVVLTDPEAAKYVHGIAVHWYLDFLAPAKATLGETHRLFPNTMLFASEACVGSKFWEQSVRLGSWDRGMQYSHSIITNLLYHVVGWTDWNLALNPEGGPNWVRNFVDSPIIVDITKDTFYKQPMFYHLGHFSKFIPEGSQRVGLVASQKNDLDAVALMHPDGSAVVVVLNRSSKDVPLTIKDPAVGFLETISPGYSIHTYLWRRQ
Sequence of Ubiquitin carboxyl-terminal hydrolase 1 (Homo sapiens) (O94782 whole entry, looked up): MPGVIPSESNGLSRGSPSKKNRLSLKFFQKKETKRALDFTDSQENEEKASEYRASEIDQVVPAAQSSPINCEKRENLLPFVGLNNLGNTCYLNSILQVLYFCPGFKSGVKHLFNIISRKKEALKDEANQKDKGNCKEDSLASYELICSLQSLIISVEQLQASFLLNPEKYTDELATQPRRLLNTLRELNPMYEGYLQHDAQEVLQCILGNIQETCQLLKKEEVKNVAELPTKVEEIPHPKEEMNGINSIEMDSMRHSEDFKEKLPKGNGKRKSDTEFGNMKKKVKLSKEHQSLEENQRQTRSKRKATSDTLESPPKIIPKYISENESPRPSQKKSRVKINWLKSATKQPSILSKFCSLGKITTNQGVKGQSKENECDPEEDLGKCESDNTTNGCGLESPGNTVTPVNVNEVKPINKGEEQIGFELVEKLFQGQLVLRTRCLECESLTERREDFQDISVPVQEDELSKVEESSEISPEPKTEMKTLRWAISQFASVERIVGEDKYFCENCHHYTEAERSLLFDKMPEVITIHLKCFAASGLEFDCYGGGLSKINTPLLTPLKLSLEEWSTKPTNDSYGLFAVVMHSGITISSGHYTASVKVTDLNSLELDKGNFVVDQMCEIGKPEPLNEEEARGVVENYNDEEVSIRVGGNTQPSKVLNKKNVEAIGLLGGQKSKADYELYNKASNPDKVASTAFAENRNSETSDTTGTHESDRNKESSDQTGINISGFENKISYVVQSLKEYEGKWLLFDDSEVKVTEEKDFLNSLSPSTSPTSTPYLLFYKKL
Sequence of Cytochrome P450 3A4 (Homo sapiens) (P08684 whole entry, looked up): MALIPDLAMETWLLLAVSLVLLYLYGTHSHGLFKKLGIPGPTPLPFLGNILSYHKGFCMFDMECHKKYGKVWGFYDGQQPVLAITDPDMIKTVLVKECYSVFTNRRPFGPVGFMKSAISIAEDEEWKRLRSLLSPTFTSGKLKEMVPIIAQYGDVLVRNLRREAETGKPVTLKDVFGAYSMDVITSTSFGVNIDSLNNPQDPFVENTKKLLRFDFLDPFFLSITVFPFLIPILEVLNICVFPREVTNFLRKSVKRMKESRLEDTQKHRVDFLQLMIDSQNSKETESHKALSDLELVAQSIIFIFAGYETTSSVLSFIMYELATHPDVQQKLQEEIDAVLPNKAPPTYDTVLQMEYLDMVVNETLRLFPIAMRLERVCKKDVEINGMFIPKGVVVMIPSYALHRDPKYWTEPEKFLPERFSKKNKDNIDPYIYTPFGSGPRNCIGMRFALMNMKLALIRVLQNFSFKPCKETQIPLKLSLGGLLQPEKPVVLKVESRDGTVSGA
Sequence of Glucocorticoid receptor (Homo sapiens) (P04150 whole entry, looked up, the tested form may be a part): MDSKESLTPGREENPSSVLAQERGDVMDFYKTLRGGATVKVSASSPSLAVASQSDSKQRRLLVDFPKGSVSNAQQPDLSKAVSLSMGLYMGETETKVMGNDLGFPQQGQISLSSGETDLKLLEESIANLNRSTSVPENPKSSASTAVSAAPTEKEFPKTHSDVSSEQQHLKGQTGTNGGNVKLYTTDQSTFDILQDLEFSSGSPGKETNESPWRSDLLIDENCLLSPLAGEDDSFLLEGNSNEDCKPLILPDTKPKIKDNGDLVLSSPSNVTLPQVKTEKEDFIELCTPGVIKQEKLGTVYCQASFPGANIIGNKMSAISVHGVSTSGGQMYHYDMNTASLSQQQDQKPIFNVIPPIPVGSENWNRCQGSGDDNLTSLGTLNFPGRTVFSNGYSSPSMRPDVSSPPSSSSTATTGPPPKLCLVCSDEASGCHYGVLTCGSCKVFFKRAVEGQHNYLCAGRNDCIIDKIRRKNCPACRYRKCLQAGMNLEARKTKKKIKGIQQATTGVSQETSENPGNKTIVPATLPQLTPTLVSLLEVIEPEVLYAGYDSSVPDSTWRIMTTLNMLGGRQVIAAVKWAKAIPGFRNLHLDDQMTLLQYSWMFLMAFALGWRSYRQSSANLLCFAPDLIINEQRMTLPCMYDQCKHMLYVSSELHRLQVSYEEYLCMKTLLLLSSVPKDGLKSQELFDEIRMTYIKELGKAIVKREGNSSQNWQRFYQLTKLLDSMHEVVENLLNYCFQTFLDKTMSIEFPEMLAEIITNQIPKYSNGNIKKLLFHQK
Sequence of 3',5'-cyclic-AMP phosphodiesterase 4B (Homo sapiens) (Q07343 whole entry, looked up): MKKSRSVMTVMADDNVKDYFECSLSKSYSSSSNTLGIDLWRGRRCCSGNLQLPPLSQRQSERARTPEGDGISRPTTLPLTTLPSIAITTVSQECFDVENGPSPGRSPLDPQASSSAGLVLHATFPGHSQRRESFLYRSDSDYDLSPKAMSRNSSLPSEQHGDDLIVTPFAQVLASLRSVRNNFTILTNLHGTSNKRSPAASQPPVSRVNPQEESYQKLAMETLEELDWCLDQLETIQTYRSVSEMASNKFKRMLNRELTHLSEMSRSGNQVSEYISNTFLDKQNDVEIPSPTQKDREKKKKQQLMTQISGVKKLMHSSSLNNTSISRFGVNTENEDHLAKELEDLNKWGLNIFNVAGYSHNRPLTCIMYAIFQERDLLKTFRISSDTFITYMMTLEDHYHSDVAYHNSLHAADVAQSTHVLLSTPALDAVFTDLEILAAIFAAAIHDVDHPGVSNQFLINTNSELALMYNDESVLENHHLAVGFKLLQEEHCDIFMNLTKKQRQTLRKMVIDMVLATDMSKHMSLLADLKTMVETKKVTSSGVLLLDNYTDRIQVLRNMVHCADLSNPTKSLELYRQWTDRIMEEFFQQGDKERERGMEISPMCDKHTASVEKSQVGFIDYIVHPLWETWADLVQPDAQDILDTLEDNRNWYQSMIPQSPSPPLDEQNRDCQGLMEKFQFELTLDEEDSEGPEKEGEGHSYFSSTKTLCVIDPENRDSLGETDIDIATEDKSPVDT
Sequence of Cytochrome P450 1A2 (Homo sapiens) (P05177 whole entry, looked up): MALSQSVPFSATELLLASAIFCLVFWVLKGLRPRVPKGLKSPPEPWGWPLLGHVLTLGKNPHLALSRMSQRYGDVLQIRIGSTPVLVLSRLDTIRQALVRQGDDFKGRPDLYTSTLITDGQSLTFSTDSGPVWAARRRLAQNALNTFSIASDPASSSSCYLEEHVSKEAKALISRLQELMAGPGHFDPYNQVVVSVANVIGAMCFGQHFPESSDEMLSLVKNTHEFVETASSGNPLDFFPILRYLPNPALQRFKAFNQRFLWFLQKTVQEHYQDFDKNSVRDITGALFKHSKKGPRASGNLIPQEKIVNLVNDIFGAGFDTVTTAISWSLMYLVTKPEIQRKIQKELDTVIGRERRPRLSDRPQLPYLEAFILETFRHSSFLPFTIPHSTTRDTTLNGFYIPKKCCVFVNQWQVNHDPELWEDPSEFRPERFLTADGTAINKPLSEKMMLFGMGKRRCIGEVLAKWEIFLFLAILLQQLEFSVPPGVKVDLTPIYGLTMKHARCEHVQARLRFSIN
Sequence of Cytochrome P450 2C9 (Homo sapiens) (P11712 whole entry, looked up): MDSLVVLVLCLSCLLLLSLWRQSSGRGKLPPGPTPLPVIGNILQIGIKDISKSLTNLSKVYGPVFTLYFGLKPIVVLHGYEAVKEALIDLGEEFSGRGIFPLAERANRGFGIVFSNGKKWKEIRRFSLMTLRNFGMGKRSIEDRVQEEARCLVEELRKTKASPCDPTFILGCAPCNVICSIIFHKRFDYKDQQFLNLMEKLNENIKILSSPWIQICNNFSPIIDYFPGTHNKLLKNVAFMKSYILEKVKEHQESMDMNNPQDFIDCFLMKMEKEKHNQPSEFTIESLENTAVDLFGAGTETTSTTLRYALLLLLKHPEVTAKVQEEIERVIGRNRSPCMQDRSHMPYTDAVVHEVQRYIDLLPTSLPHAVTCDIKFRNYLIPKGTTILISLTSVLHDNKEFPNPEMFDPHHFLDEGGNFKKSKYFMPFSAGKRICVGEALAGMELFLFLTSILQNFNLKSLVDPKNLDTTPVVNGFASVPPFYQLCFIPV

Q: Which results are given for CNc1ccnc(-c2c(C)noc2C)n1?
A: Potency [1]: > 11.4 µM (inactive); activity change, negative = inhibition [2]: 2.46% (inactive); Potency [3]: 1.26 µM (active); activity change, negative = inhibition [4]: 1.59% (inactive); activity, negative = inhibition [5]: 12.4% (inactive); Potency [6]: > 46 µM (inactive); Potency [7]: > 46 µM (inactive); outcome [8]: inactive; Potency [9]: inactive; activity change, negative = inhibition [10]: 41% [at 2.29 µM] (inactive); Potency [11]: inactive; Potency [12]: inactive; outcome [13]: inactive; activation [14]: 11.5% (inactive); outcome [15]: inactive; activity change, negative = inhibition [16]: 4.8% (inactive); max response [16, 20]: -12.7%; max response [16, 21]: -8.12%; Potency [17]: inactive; Potency [18]: inactive

Q: Which Potency [1] does the source give for Cc1noc(C)c1-c1nccc(-n2ccnc2)n1 here?
A: > 11.4 µM (inactive)

Q: And the activity change, negative = inhibition [2]?
A: 3.6% (inactive)

Q: What about the Potency [3] of the same compound?
A: 0.2 µM (active)

Q: And the activity change, negative = inhibition [4]?
A: -0.351% (inactive)

Q: And the activity, negative = inhibition [5]?
A: 16.2% (inactive)

Q: What about the Potency [6] of the same compound?
A: > 46 µM (inactive)

Q: And the Potency [7]?
A: > 46 µM (inactive)

Q: And the outcome [8]?
A: inactive

Q: And the Potency [9]?
A: inactive

Q: And the activity change, negative = inhibition [10]?
A: 16.1% [at 2.29 µM] (inactive)

Q: What about the Potency [19] of the same compound?
A: 1.26 µM (active)

Q: What about the Potency [11] of the same compound?
A: inactive

Q: What about the Potency [12] of the same compound?
A: 3.98 µM (active)

Q: What about the outcome [13] of the same compound?
A: inactive

Q: What about the outcome [15] of the same compound?
A: inactive

Q: What about the activity change, negative = inhibition [16] of the same compound?
A: 7.83% (inactive)

Q: And the max response [16, 20]?
A: 12.5%

Q: What about the max response [16, 21] of the same compound?
A: 20.6%

Q: And the Potency [17]?
A: inactive

Q: What about the Potency [18] of the same compound?
A: inactive

Q: With COCCNc1nc(-c2ccccc2CN(C)C)nc2ccccc12 as the compound, how does the Potency [1] read?
A: > 11.4 µM (inactive)

Q: And the activity change, negative = inhibition [2]?
A: 4.08% (inactive)

Q: What about the Potency [3] of the same compound?
A: 10 µM (active)

Q: What about the activity change, negative = inhibition [4] of the same compound?
A: -0.773% (inactive)

Q: And the activity, negative = inhibition [5]?
A: 10% (inactive)

Q: And the Potency [6]?
A: > 46 µM (inactive)

Q: What about the Potency [7] of the same compound?
A: > 46 µM (inactive)

Q: And the outcome [8]?
A: inactive

Q: What about the Potency [9] of the same compound?
A: inactive

Q: What about the Potency [11] of the same compound?
A: inactive

Q: What about the outcome [13] of the same compound?
A: inactive

Q: And the activation [14]?
A: 2.67% (inactive)

Q: What about the outcome [15] of the same compound?
A: inactive

Q: What about the activity change, negative = inhibition [16] of the same compound?
A: 3.16% (inactive)

Q: What about the max response [16, 20] of the same compound?
A: 2.38%

Q: What about the max response [16, 21] of the same compound?
A: 6.21%

Q: And the Potency [17]?
A: inactive

Q: What about the Potency [18] of the same compound?
A: inactive

Q: With COc1cccc(-c2cncnc2NCc2ccccc2)c1 as the compound, how does the Potency [1] read?
A: > 11.4 µM (inactive)

Q: What about the activity change, negative = inhibition [2] of the same compound?
A: -17.1% (inactive)

Q: What about the Potency [3] of the same compound?
A: 5.01 µM (active)

Q: What about the activity change, negative = inhibition [4] of the same compound?
A: 1.11% (inactive)

Q: And the activity, negative = inhibition [5]?
A: -9.01% (inactive)

Q: What about the Potency [6] of the same compound?
A: > 46 µM (inactive)

Q: And the Potency [7]?
A: > 46 µM (inactive)

Q: And the outcome [8]?
A: inactive

Q: What about the Potency [9] of the same compound?
A: inactive

Q: And the Potency [19]?
A: 0.316 µM (active)

Q: And the Potency [11]?
A: inactive

Q: And the Potency [12]?
A: 1.58 µM (active)

Q: What about the outcome [13] of the same compound?
A: inactive

Q: What about the outcome [15] of the same compound?
A: inactive

Q: What about the activity change, negative = inhibition [16] of the same compound?
A: 9.98% (inactive)

Q: What about the max response [16, 20] of the same compound?
A: 12.4%

Q: And the max response [16, 21]?
A: 12.8%

Q: And the Potency [17]?
A: inactive

Q: And the Potency [18]?
A: inactive
